Assay in all cases: yeast three-hybrid, YBZ-1, SC-Leu-His + 0.5 mM 3-AT, 4 days
Holding throughout (conditions): tags: N-Gal4 AD-HA kept; label: inside an RPR1-promoter hybrid RNA with tandem MS2 sites; ssRNA

The target of one test is T1, PUM1 PUF domain R6-VYM (Homo sapiens, UniProt Q14671 828-1176, N1043V;Q1047M).
T1 sequence: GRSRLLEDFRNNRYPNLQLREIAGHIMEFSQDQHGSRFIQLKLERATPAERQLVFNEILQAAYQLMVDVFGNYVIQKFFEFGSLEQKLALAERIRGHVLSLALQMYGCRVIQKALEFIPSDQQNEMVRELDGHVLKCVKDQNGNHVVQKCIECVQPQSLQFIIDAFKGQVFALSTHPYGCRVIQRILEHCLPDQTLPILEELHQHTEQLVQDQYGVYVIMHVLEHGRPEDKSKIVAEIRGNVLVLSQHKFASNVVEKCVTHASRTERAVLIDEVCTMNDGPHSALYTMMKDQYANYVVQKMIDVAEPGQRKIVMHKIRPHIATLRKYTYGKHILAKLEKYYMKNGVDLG
An outline of the steps: (§1)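 Sequencing with Illumina followed PCR amplification of the repeat regions from transformants grown four days on SC-Leu (input) or SC-Leu-His + 0.5 mM 3-AT (selection). The transformants were strain YBZ-1 with a LexA–MS2 coat fusion and a HIS3 reporter, carrying Pumilio-1 PUF domain libraries and matching RNA elements. The interaction score is the log change in variant frequency from input to selection, computed in log2 with a pseudocount of 1 for absent variants.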

In a further test the target is PUM1 PUF domain R3-DFE (Homo sapiens, UniProt Q14671 828-1176, C935D;R936F;Q939E). A digest of the protocol:
as §1

The next test addresses PUM1 PUF domain R4-VHH (Homo sapiens, UniProt Q14671 828-1176, N971V;Q975H). A digest of the protocol:
as §1

The target in the next test is PUM1 PUF domain R4-EHR (Homo sapiens, UniProt Q14671 828-1176, N971E;Q975R). A digest of the protocol: as §1
Another test addresses PUM1 PUF domain R5-RSR (Homo sapiens, UniProt Q14671 828-1176, C1007R;R1008S;Q1011R). A digest of the protocol: as §1
The next test addresses PUM1 PUF domain R5-SQS (Homo sapiens, UniProt Q14671 828-1176, C1007S;R1008Q;Q1011S). A digest of the protocol: as §1
Another test concerns the target PUM1 PUF domain R8-PYH (Homo sapiens, UniProt Q14671 828-1176, N1122P;Q1126H). A digest of the protocol:
as §1

A further test deals with PUM1 PUF domain R1-KAS (Homo sapiens, UniProt Q14671 828-1176, S863K;R864A;Q867S). An outline of the steps: as §1
In another test the target is PUM1 PUF domain R1-RVQ (Homo sapiens, UniProt Q14671 828-1176, S863R;R864V). A digest of the protocol:
as §1

A further test concerns the target PUM1 PUF domain R7-RFP (Homo sapiens, UniProt Q14671 828-1176, S1079R;N1080F;E1083P). An outline of the steps:
as §1

On to “GGCUAGAACUAGUGGAUCCCCCGGCGCCCGGCGGCUCGAGCCCGGGUAAGUGAAAAUAGUCUGCAUGCCGCCGGGCGCCAUGCCUGCAGGUCGACUCUAGAAAACAUG”, for which the binding signal in the test with PUM1 PUF domain R6-VYM is 6.6 log2 enrichment (interaction score).
On to “GGCUAGAACUAGUGGAUCCCCCGGCGCCCGGCGGCUCGAGCCCGGGUAAGUGUAAAUAGUCUGCAUGCCGCCGGGCGCCAUGCCUGCAGGUCGACUCUAGAAAACAUG”, for which the binding signal with PUM1 PUF domain R6-VYM was 2.8 log2 enrichment (interaction score); in the test with PUM1 PUF domain R3-DFE, 2.28 log2 enrichment (interaction score).
With “GGCUAGAACUAGUGGAUCCCCCGGCGCCCGGCGGCUCGAGCCCGGGUAAGUGUACAUAGUCUGCAUGCCGCCGGGCGCCAUGCCUGCAGGUCGACUCUAGAAAACAUG”, the binding signal with PUM1 PUF domain R4-VHH is 5.04 log2 enrichment (interaction score); with PUM1 PUF domain R4-EHR, 3 log2 enrichment (interaction score).
On to “GGCUAGAACUAGUGGAUCCCCCGGCGCCCGGCGGCUCGAGCCCGGGUAAGUGUCAAUAGUCUGCAUGCCGCCGGGCGCCAUGCCUGCAGGUCGACUCUAGAAAACAUG”, for which, in the test with PUM1 PUF domain R5-RSR, the binding signal was 4.48 log2 enrichment (interaction score).
In the case of “GGCUAGAACUAGUGGAUCCCCCGGCGCCCGGCGGCUCGAGCCCGGGUAAGUGUUAAUAGUCUGCAUGCCGCCGGGCGCCAUGCCUGCAGGUCGACUCUAGAAAACAUG”, the binding signal with PUM1 PUF domain R5-RSR was 3.79 log2 enrichment (interaction score).
Take “GGCUAGAACUAGUGGAUCCCCCGGCGCCCGGCGGCUCGAGCCCGGGUAAGUGUGAAUAGUCUGCAUGCCGCCGGGCGCCAUGCCUGCAGGUCGACUCUAGAAAACAUG”: the binding signal in the test with PUM1 PUF domain R5-SQS was 3.19 log2 enrichment (interaction score).
As for “GGCUAGAACUAGUGGAUCCCCCGGCGCCCGGCGGCUCGAGCCCGGGUAAGCGUAAAUAGUCUGCAUGCCGCCGGGCGCCAUGCCUGCAGGUCGACUCUAGAAAACAUG”, the binding signal in the test with PUM1 PUF domain R8-PYH was 3.67 log2 enrichment (interaction score).
Regarding “GGCUAGAACUAGUGGAUCCCCCGGCGCCCGGCGGCUCGAGCCCGGGUAAGUGUAAAUUGUCUGCAUGCCGCCGGGCGCCAUGCCUGCAGGUCGACUCUAGAAAACAUG”, the binding signal with PUM1 PUF domain R1-KAS is 3.9 log2 enrichment (interaction score); with PUM1 PUF domain R1-RVQ, 4.43 log2 enrichment (interaction score).
With “GGCUAGAACUAGUGGAUCCCCCGGCGCCCGGCGGCUCGAGCCCGGGUAAGUCUAAAUAGUCUGCAUGCCGCCGGGCGCCAUGCCUGCAGGUCGACUCUAGAAAACAUG”, the binding signal with PUM1 PUF domain R7-RFP is 5.14 log2 enrichment (interaction score).
For “GGCUAGAACUAGUGGAUCCCCCGGCGCCCGGCGGCUCGAGCCCGGGUAAGUGUAUAUAGUCUGCAUGCCGCCGGGCGCCAUGCCUGCAGGUCGACUCUAGAAAACAUG”, the binding signal with PUM1 PUF domain R4-EHR is 3.83 log2 enrichment (interaction score).
Turning to “GGCUAGAACUAGUGGAUCCCCCGGCGCCCGGCGGCUCGAGCCCGGGUAAGUGUAAAUCGUCUGCAUGCCGCCGGGCGCCAUGCCUGCAGGUCGACUCUAGAAAACAUG”, the binding signal in the test with PUM1 PUF domain R1-RVQ is 4.56 log2 enrichment (interaction score).

For the origin of these results see article PMC8384837, “Expanding the binding specificity for RNA recognition by a PUF domain”.
